17 compounds from PubChem BioAssay can be followed below.

By inhibition is commonly meant the drop in the measured response relative to a control, in per cent.

A number with no mark means an inactive call. Activity calls are given as the source filed them. No stated cut-off is given here; in the data, active means inhibition above about 42%; inactive means the rest.

Chain of Nuclear receptor subfamily 5 group A member 2 (Homo sapiens) (O00482 whole entry, looked up): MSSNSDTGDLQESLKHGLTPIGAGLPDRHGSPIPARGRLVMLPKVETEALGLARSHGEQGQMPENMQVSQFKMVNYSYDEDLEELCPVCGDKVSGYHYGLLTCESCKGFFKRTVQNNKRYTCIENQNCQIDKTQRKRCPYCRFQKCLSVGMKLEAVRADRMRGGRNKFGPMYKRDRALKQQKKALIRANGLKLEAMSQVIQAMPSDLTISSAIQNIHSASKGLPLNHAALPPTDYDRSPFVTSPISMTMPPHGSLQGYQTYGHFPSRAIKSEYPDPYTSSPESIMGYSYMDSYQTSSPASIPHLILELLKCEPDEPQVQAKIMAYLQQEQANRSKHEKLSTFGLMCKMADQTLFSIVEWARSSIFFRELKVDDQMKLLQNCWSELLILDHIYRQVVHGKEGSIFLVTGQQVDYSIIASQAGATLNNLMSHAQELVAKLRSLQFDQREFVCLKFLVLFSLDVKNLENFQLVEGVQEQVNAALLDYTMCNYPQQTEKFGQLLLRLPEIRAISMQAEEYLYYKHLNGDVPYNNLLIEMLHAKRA

This assay addresses Nuclear receptor subfamily 5 group A member 2 (Homo sapiens) (UniProt O00482). The assay is described as follows: NR5A2 activity suppression in reporter cells – cell-based, luminescence, confirmation (AID 651613).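 Further: HEK293T cells co-transfected with LRH-1 and StAR promoter luciferase reporter; 0% = vehicle wells and 100% = parental cells lacking receptor.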 The settings on record: cell-based LRH-1 luciferase reporter, inverse agonism; at 3.6 µM; hits give high values.
Regarding `CCCC(=O)NC(c1ccc(C)cc1)c1ccc2cccnc2c1O` (configuration not stated), the inhibition was 103% (active).

Turning to `Cc1nn(C(C)(C)C)c(C)c1/C=N/OC(=O)Nc1ccc(Cl)cc1`, the inhibition was 95.5% (active).

For the compound `O=C(Nc1nc(-c2ccccc2)cs1)c1ccccc1NS(=O)(=O)c1ccc(F)cc1`, the inhibition was 101% (active).

Take `CCCCCCCn1c2c(c(=N)c3c1CCC3)CCCC2`: the inhibition is 110% (active).

`CC(=NNC(=S)Nc1ccccc1)c1ccccn1`: the inhibition was 101% (active).

Take `O=NN(CC(=O)NNc1ccccc1)CC(=O)NNc1ccccc1`: the inhibition is 58.7% (active).

Regarding `CC1(C)N=C(N)N=C(N)N1CCCCc1ccccc1`, the inhibition was 48.8% (active).

Regarding `Cc1ccc(/C=C/C(=O)c2c(C)cc(C)[nH]c2=O)cc1`, the inhibition was 42.8% (active).

On to `COc1ccc(N=C(NN)c2ccc3ccccc3n2)cc1`, for which the inhibition was -81.3%.

Consider `O=[N+]([O-])c1cc(CN2CCN(c3ccccc3)CC2)c(O)c2ncccc12`, for which the inhibition is 90.1% (active).

Turning to `N=C1C=CC(=C(c2ccc(N)cc2)c2ccc(N)cc2)C=C1`, the inhibition was 110% (active).

In the case of `C=C1C(=O)c2sccc2C(c2ccc(OC)c(OC)c2)C1COC(C)=O` (configuration not stated), the inhibition is 95.4% (active).

Consider `Cn1cnc([N+](=O)[O-])c1Sc1nc(N)nc2c1ncn2C1OC(CO)C(O)C1O` (configuration not stated), for which the inhibition is 52% (active).

Take `O=C(NC(Nc1nc2ccc([N+](=O)[O-])cc2s1)(C(F)(F)F)C(F)(F)F)c1cccnc1`: the inhibition is 104% (active).

Turning to `CC(=NNC(=S)Nc1ccccc1Cl)c1ccccn1`, the inhibition is 106% (active).

As for `CCN1/C(=C/c2ccc3cc(C)ccc3[n+]2CC)Sc2cc(C)c(C)cc21`, the inhibition was 87.4% (active).

With `O=C1[C@@H]2Cc3c([nH]c4ccccc34)C(c3ccc([N+](=O)[O-])cc3)N2C(=O)CN1C1CC1` (some centres not stated), the inhibition is 67.9% (active).
